Drawing on PubChem BioAssay (NCATS), this text covers Potency and activity (max response) for 20 compounds.

Where “and” joins values, the source holds several entries; their conditions need not be identical. Equal entries are not always repeated. Records with an inconclusive call do not appear. A number with no mark means an inactive call. Calls of active or inactive are those of the source. The call rests on the fitted dose curve; in most records, active means well fitted curve in the direction sought with a large enough effect; inconclusive means small, poorly fitted or top-dose-only effect, or another doubt; inactive means no such curve, though single readings can be large; an effect the other way counts as inactive or inconclusive.

A short description of assay [1]: Viability qHTS for spleen associated tyrosine kinase inhibitor (SYKi) naive MV4-11 cells (AID 1963823). Further: nearly all actives have a fitted effect of over 40% in size. Further: potency means the concentration at half of the fitted maximal effect. The essentials: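 In this viability screen, compounds acted on SYK inhibitor naive MV4-11 cells for three days (72 hr, 37 C). Remaining viable cells were measured by CellTiter-Glo luminescence following a 10 min room-temperature development.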
Assay [2] is described as follows: Viability qHTS for spleen associated tyrosine kinase inhibitor (SYKi) drug resistant MV4-11 cells (AID 1963824). Further: nearly all actives have a fitted effect of over 35% in size. Further: potency means the concentration at half of the fitted maximal effect. In outline: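 SYK-inhibitor-resistant MV4-11 AML cells were seeded at 500 per well onto compound and cultured 72 hours (37 °C, 5% CO2). CellTiter-Glo was then added, and after 10 min at room temperature, luminescence gave viability.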
For orientation: qHTS replaces the single test concentration by a dilution series.

Assay [3] can be described thus: Quantitative highthroughput screen to assess conditional lethalithy of NOMO1 cells grown in RPMI1640 with untreated serum (RPMI+s) (AID 1963876). Further: nearly all actives have a fitted effect of over 35% in size. Further: potency means the concentration at half of the fitted maximal effect.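 On Viability: 100% = DMSO wells and 0% = empty wells without cells.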 In outline: (§1)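 Each medium arm—HPLM with 10% dialyzed FBS, or RPMI1640 with 5 mM glucose and 10% untreated or dialyzed FBS—was screened against an 11-point, 3-fold compound titration for 48 h at 37 °C, with CellTiter-Glo luminescence as endpoint.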

A short description of assay [4]: Quantitative highthroughput screen to assess conditional lethalithy of NOMO1 cells grown in RPMI1640 with dialyzed fetal bovine serum (RPMI+ds) (AID 1963877). Further: nearly all actives have a fitted effect of over 30% in size. Further: potency means the concentration at half of the fitted maximal effect.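 On Viability: series mostly up to about 46 µM; 100% = DMSO control wells and 0% = empty wells.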 In outline:
as §1

Assay [5] is described as follows: Quantitative highthroughput screen to assess conditional lethalithy of P12 Ichikawa cells grown in RPMI1640 with dialyzed fetal bovine serum (RPMI+ds) (AID 1963880). Further: nearly all actives have a fitted effect of over 35% in size. Further: potency means the concentration at half of the fitted maximal effect.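 On Viability: 100% = DMSO wells and 0% = empty wells on each plate.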 Conditions: Potency: P12-Ichikawa viability. The essentials:
as §1

The nature of assay [6]: Quantitative highthroughput screen to assess conditional lethalithy of P12 Ichikawa cells grown in RPMI1640 with untreated serum (RPMI+s) (AID 1963881).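 Further: series mostly up to about 46 µM; 100% = DMSO wells and 0% = empty wells without cells; nearly all actives have a fitted effect of over 35% in size.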 Conditions: Potency: viability. In outline:
as §1

Assay [7] is described as follows: Quantitative highthroughput screen to assess conditional lethalithy of SEM cells grown in Human Plasma-Like Medium with dialyzed fetal bovine serum (HPLM+ds) (AID 1963882). Further: nearly all actives have a fitted effect of over 35% in size. Further: potency means the concentration at half of the fitted maximal effect. On Viability: series mostly up to about 46 µM. The essentials: as §1
Assay [8] is described as follows: Quantitative highthroughput screen to assess conditional lethalithy of SEM cells grown in RPMI1640 with dialyzed fetal bovine serum (RPMI+ds) (AID 1963884). Further: nearly all actives have a fitted effect of over 35% in size. Further: potency means the concentration at half of the fitted maximal effect.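 On Viability: series mostly up to about 46 µM; 100% = DMSO control wells and 0% = empty wells without cells.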 In outline:
as §1

A short description of assay [9]: Cellular viability qHTS for adrenocortical cancer (ACC) cell line SW-13 (AID 1963989).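 Further: cells grown in serum-free medium with ITS supplement; on the % scale 0 is the no-effect control and ±100 the full control effect; nearly all actives have a fitted effect of over 65% in size.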 Conditions: SW-13 ACC cells viability, CellTiter-Glo, 48 h; activity (max response): hits give low values. In outline: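 SW-13 cells in ITS-supplemented serum-free DMEM were plated overnight, then exposed for 48 h at 37C to compound titrations (up to 46 uM final). Viability was read by CellTiter-Glo luminescence; four-parameter logistic fits gave IC50 and efficacy.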

Assay [10] can be described thus: Quantitative highthroughput screen to assess conditional lethalithy of NOMO1 cells grown in Human Plasma-Like Medium with dialyzed fetal bovine serum (HPLM+ds) (AID 1963878). Further: nearly all actives have a fitted effect of over 35% in size. Further: potency means the concentration at half of the fitted maximal effect.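 On Viability: 100% = DMSO wells and 0% = empty wells on each plate.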 The essentials: as §1
Assay [11] can be described thus: Quantitative highthroughput screen to assess conditional lethalithy of P12 Ichikawa cells grown in Human Plasma-Like Medium with dialyzed fetal bovine serum (HPLM+ds) (AID 1963879). Further: nearly all actives have a fitted effect of over 35% in size. Further: potency means the concentration at half of the fitted maximal effect. On Viability: series mostly up to about 46 µM. Conditions: Potency: viability. The essentials: as §1
Assay [12] is described as follows: Cellular viability qHTS for adrenocortical cancer (ACC) cell line NCI-H295R (AID 1963990). Further: nearly all actives have a fitted effect of over 60% in size. Further: potency means the concentration at half of the fitted maximal effect. The essentials:
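Luminescent ATP read-out (CellTiter-Glo, 20 min RT) after 48 h drug exposure of NCI-H295R cells; a titration up to 46 uM final. Data normalized to doxorubicin (100% inhibition) and DMSO (0%); 4-parameter fit gives IC50, max response.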

Assay [13] can be described thus: Quantitative highthroughput screen to assess conditional lethalithy of SEM cells grown in RPMI1640 with unreated serum (RPMI+s) (AID 1963883). Further: nearly all actives have a fitted effect of over 35% in size. Further: potency means the concentration at half of the fitted maximal effect.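 On Viability: 100% = DMSO wells and 0% = empty wells without cells.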 The essentials:
as §1

Take `O=C1CN=C(c2ccccc2Cl)c2cc(Br)ccc2N1`: the Potency entry in assay [1] and in [2] was “inactive” each time.

As to `c1ccc2c(c1)Sc1ccccc1N2CC1CN2CCC1CC2` (stereo unspecified), the Potency in assay [1] and in [2] was 26.6 µM (active) each time.

With `C[C@]12CC[C@H]3[C@@H](CCC4=C/C(=N/OCC(=O)O)CC[C@@]43C)[C@@H]1CC[C@@H]2O`, the Potency result in [1] and in assay [2] was “inactive” each time.

For the compound `O=C(N[C@H]1CN2CCC1CC2)c1ccc(Cl)cc1`, the Potency entry in assay [1], in assay [2], in assay [3], in assay [4], in [5] and in [6] was “inactive” in each case. The Potency entry in assay [7] and in [8] was “inactive” throughout. For the same compound, in assay [9], the activity (max response) is 3.8%.

As to `COc1ccc(C(=O)c2c(C)n(CCN3CCOCC3)c3ccccc23)cc1`, the Potency in assay [1] was 26.6 µM (active); in assay [2], 16.6 µM (active); in [12], 14.6 µM (active). The Potency entry in [3], in assay [4], in assay [10], in assay [11], in assay [5] and in assay [7] was “inactive” throughout. In addition, the Potency entry in assay [8] was “inactive”.

For `O=C(N[C@H]1CN2CCC1CC2)c1cc2cccc(Cl)c2s1`, the Potency in [1] is 14.6 µM (active); in [2] it was 20.6 µM (active).

As for `c1ccc2c(c1)Nc1ccccc1S2`, the Potency entry in assay [1] and in [2] was “inactive” each time.

`CCN1CC2(COC)C3[C@@H](OC)C4C1C3(C1C[C@]3(O)[C@H](OC(=O)c5ccccc5)C1[C@]4(OC(C)=O)[C@@H](O)[C@@H]3OC)[C@H](OC)C[C@H]2O` (stereo partly specified): the Potency entry in assay [1] and in assay [2] was “inactive” each time.

For the compound `C[C@H]1O[C@@H](O[C@H]2C[C@@H](O)[C@]3(CO)C4C(CC[C@]3(O)C2)[C@@]2(O)CC[C@H](C3=CC(=O)OC3)[C@@]2(C)C[C@H]4O)[C@@H](O)[C@@H](O)[C@H]1O` (stereo partly specified), the Potency in assay [1] was 0.172 µM (active); in [2] it was 0.122 µM (active).

With `C=CC(C)(C)c1[nH]c2c(CC=C(C)C)cc(CC=C(C)C)cc2c1C[C@@H]1NC(=O)[C@H](C)NC1=O`, the Potency entry in [1] and in assay [2] was “inactive” in each case.

For the compound `COc1cc(O)c2c(c1)CCC[C@@H](O)[C@H](O)C(=O)/C=C\C[C@H](C)OC2=O`, the Potency was 1.8 µM (active) in [1] and 2.86 µM (active) in assay [2].

For `COC1CC(O[C@H]2CC[C@]3(C)C4CC[C@]5(C)[C@@H](C6=CC(=O)OC6)[C@@H](OC(C)=O)C[C@]5(O)C4CC[C@@H]3C2)OC(C)C1O[C@@H]1O[C@H](CO)[C@@H](O)[C@H](O)[C@H]1O` (stereo partly specified), the Potency was 0.306 µM (active) in assay [1] and 0.243 µM (active) in assay [2].

Take `CC(=O)O[C@H]1CN2CCC1CC2`: the Potency entry in [1] and in [2] was “inactive” each time.

On to `N[C@@H](Cc1ccc(N(CCCl)CCCl)cc1)C(=O)O`, for which the Potency in [1] was 10.6 µM (active) and 833 nM (active); in assay [2], 7.5 µM (active) and 742 nM (active); in assay [3], 10.5 µM (active); in [4], 9.35 µM (active); in assay [10], 7.43 µM (active); in [11], 10.5 µM (active). Also, the Potency is 5.9 µM (active) in [5]; 4.18 µM (active) in assay [7]; 2.64 µM (active) in assay [13]; 2.96 µM (active) in assay [8]; 28.2 µM (active) in [12]. For the same compound, in assay [9], the activity (max response) is -19.4%.

For the compound `CN[C@H]1[C@H](O)[C@H](O[C@@H]2[C@@H](O)[C@H](O[C@H]3O[C@H]([C@H](C)O)[C@@H](O)[C@H](O)[C@H]3N)[C@@H](N)C[C@H]2N)OC[C@@]1(C)O`, the Potency entry in assay [1] and in assay [2] was “inactive” each time.

In the case of `CN[C@@H]1Cc2cccc3[nH]c(=O)n(c23)C1`, the Potency entry in [1], in assay [2], in assay [3], in assay [11], in [6] and in assay [7] was “inactive” each time. For the same compound, the Potency entry in assay [8] and in assay [12] was “inactive” in each case. The activity (max response) in assay [9] was -9.99%.

With `COC1=C[C@@H]2[C@@H]3Cc4ccc(OC)c(O)c4[C@]2(CCN3C)CC1=O`, the Potency result in assay [1], in [3], in assay [4], in assay [10], in assay [11] and in assay [5] was “inactive” throughout. For the same compound, the Potency entry in [7], in assay [13] and in assay [8] was “inactive” each time. The Potency in assay [2] was 18.6 µM (active). In assay [9], the activity (max response) was -18.4%.

`COC1C=CC23c4cc5c(cc4COC2(O)CN(C)C3C1)OCO5` (stereo unspecified): the Potency entry in [1] and in assay [2] was “inactive” in each case.

As to `CC(C)[C@H]1OC(=O)[C@H](Cc2ccccc2)N(C)C(=O)[C@@H](C(C)C)OC(=O)[C@H](Cc2ccccc2)N(C)C(=O)[C@@H](C(C)C)OC(=O)[C@H](Cc2ccccc2)N(C)C1=O`, the figures for the Potency in assay [1] and in assay [2] were 3.85 µM (active) and 5.44 µM (active), respectively.

As for `CC1CCCC(O)CC(=O)Cc2cc(O)cc(O)c2C(=O)O1` (stereo unspecified), the Potency entry in assay [1] and in [2] was “inactive” in each case.
